Data on 37 molecules can be found in PubChem BioAssay (NCATS).

Molecules are shown by their SMILES. Records with an inconclusive call do not appear. Calls of active or inactive are those of the source. The call rests on the fitted dose curve; in most records, active means well fitted curve in the direction sought with a large enough effect; inconclusive means small, poorly fitted or top-dose-only effect, or another doubt; inactive means no such curve, though single readings can be large; an effect the other way counts as inactive or inconclusive.
Potency means the concentration at half of the fitted maximal effect.

One assay can be described thus: qHTS for differential inhibitors of proliferation of Plasmodium falciparum line D10 (AID 1877).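 Further: parasites grown with compound for 72 h before DNA staining.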 To be noted: series mostly up to 28.7 µM.
Regarding `c1ccc2c(c1)CC(N1CCN(c3cccc4c3OCCO4)CC1)C2`, the Potency result is “inactive”.
Take `N[C@@H](Cc1ccc(F)cc1)C(=O)O`: the Potency is 17.8 µM (active).
With `CNC(=O)c1cc2c(cn1)[nH]c1ccccc12`, the Potency result is “inactive”.
Turning to `O=c1ccc2c(OCCCCc3ccccc3)c3ccoc3cc2o1`, the Potency was 12.6 µM (active).
For `CCCC(=O)NCCc1c2n(c3ccc(OC)cc13)CCCc1ccccc1-2`, the Potency is 12.6 µM (active).
`C#CC(N)CCC(=O)O` (stereo not given): the Potency entry was “inactive”.
As to `CCCn1c(=O)c2c(ncn2C)n(CCC)c1=O`, the Potency result is “inactive”.
For `Nc1ccc(-c2ccc3ccccc3n2)cc1`, the Potency entry was “inactive”.
As to `COC(=O)C1=C(C)NC(C)=C([N+](=O)[O-])C1c1ccccc1C(F)(F)F` (stereo not given), the Potency entry is “inactive”.
The same measure, in the same setting: the same measure for `CC(=O)NNC(=O)N1Cc2ccccc2Oc2ccc(Cl)cc21`: “inactive”.
In the case of `CNCCNS(=O)(=O)c1cccc2cnccc12`, the Potency entry was “inactive”.
Still for that read-out and setting: for `Nc1ccc(N2C(=O)c3ccccc3C2=O)c(Cl)c1` the value was “inactive”.
Same read-out and setting: for `Cn1c(=O)c2[nH]c(C3CCCC3)nc2n(C)c1=O` the value was “inactive”; for `COc1cc(C(O)CO)ccc1O` (stereo not given), “inactive”.
Turning to `Nc1nc2[nH]c(=O)cnc2c(=O)[nH]1`, the Potency result is “inactive”.
The same measure, in the same setting: the same measure for `COc1cc(N)c(Cl)cc1C(=O)OCCN1CCCCC1`: “inactive”.
Same read-out and setting: for `N=S(=O)(O)Cc1noc2ccccc12` the value was “inactive”.

A further assay can be described thus: qHTS for differential inhibitors of proliferation of Plasmodium falciparum line Dd2 (AID 1882). Further: nearly all actives have a fitted effect of over 65% in size. To be noted: Potency: Plasmodium falciparum Dd2 proliferation inhibition; series mostly up to 28.7 µM. A digest of the protocol: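 RBC culture, 0.3% parasitemia / 2.5% Hct final; cpd added by pin tool in DMSO; 72 h, 37 C, 5% CO2; lysis buffer + SYBR Green I, o/n RT dark; FI 485/535; norm. to artemisinin 0.29 uM and DMSO.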
In the case of `COC(=O)C(C)(N)Cc1ccc(O)cc1` (stereo not given), the Potency entry was “inactive”.
Regarding `O=c1onc2cnc3ccccc3n12`, the Potency result is “inactive”.
Same read-out and setting: for `CC(=O)O[C@H]1CC2(C)[C@@H](C[C@@H](O)[C@H]3[C@@]4(C)CC[C@@H](O)[C@@H](C)[C@@H]4CC[C@@]32C)C1=C(CCC=C(C)C)C(=O)O` (stereo not given in full) the value was “inactive”; for `NC(N)=NC(N)=Nc1cccc(Cl)c1`, “inactive”; for `NCC(O)c1ccc(O)c(O)c1` (stereo not given), “inactive”.
Still for that read-out and setting: for `CCCC[C@@]1(C2CCCC2)Cc2cc(OCC(=O)O)c(Cl)c(Cl)c2C1=O` the value was “inactive”.
Regarding `COc1ccccc1N1CCN(CCCNc2c(C)c(=O)n(C)c(=O)n2C)CC1`, the Potency result was “inactive”.
Consider `O=c1cc(-c2ccccc2)[nH]c2nc(Cl)ccc12`, for which the Potency result is “inactive”.
Take `O=C(N[C@@H](Cc1ccccc1)C(=O)CCl)OCc1ccccc1`: the Potency is 11.2 µM (active).
`Cn1c(=O)[nH]c2ncn(C)c2c1=O`: the Potency entry was “inactive”.
Same read-out and setting: for `CCN(CC)CCCCCCCCOC(=O)c1cc(OC)c(OC)c(OC)c1` the value was 8.91 µM (active).
As to `Oc1cc2c(cc1O)C(c1ccccc1)CNCC2` (stereo not given), the Potency entry was “inactive”.
Turning to `N#C/C(=C\c1ccc(O)c(O)c1)C(=O)NCCc1ccccc1`, the Potency was 11.2 µM (active).
As for `NC1(C(=O)O)CC1`, the Potency entry was “inactive”.
On to `Nc1ccc(CCNc2ncnc3c2ncn3C2OC(CO)C(O)C2O)cc1` (stereo not given), for which the Potency entry is “inactive”.
As to `CCCCCCCC/C=C\CCCCCCCC(=O)NCCc1ccc(O)c(O)c1`, the Potency is 8.91 µM (active).
With `O=S(=O)(c1cccc2c(Cl)cccc12)N1CCCNCC1`, the Potency is 4.47 µM (active).
As to `Fc1ccc(CN(C2=NCCN2)c2c(Cl)cccc2Cl)cc1`, the Potency was 7.94 µM (active).
Consider `CC1=C(/C=C/C(C)=C/C=C/C(C)=C\C(=O)O)C(C)(C)CCC1`, for which the Potency is 10 µM (active).
Take `CC(C)(CO)Cc1cc(C(C)(C)C)c(O)c(C(C)(C)C)c1`: the Potency result is “inactive”.

The next assay in a line: qHTS for differential inhibitors of proliferation of Plasmodium falciparum line W2 (AID 1883).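 Further: parasites grown with compound for 72 h before lysis and staining.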 The following applies: Potency: Plasmodium falciparum W2 proliferation inhibition; series mostly up to 28.7 µM.
Regarding `c1ccc2c(c1)CC(N1CCN(c3cccc4c3OCCO4)CC1)C2`, the Potency was 5.01 µM (active).
Consider `N[C@@H](Cc1ccc(F)cc1)C(=O)O`, for which the Potency was 11.2 µM (active).
On the same count and under the same terms, for `CNC(=O)c1cc2c(cn1)[nH]c1ccccc12` the value was 12.6 µM (active); for `COC(=O)C(C)(N)Cc1ccc(O)cc1` (stereo not given), 12.6 µM (active).
Turning to `O=c1onc2cnc3ccccc3n12`, the Potency entry was “inactive”.
Same read-out and setting: for `CC(=O)O[C@H]1CC2(C)[C@@H](C[C@@H](O)[C@H]3[C@@]4(C)CC[C@@H](O)[C@@H](C)[C@@H]4CC[C@@]32C)C1=C(CCC=C(C)C)C(=O)O` (stereo not given in full) the value was 10 µM (active).
As to `NC(N)=NC(N)=Nc1cccc(Cl)c1`, the Potency was 5.01 µM (active).
As to `NCC(O)c1ccc(O)c(O)c1` (stereo not given), the Potency was 11.2 µM (active).
Still for that read-out and setting: for `O=c1ccc2c(OCCCCc3ccccc3)c3ccoc3cc2o1` the value was 10 µM (active); for `CCCC(=O)NCCc1c2n(c3ccc(OC)cc13)CCCc1ccccc1-2`, 7.94 µM (active).
With `CCCC[C@@]1(C2CCCC2)Cc2cc(OCC(=O)O)c(Cl)c(Cl)c2C1=O`, the Potency was 10 µM (active).
Regarding `COc1ccccc1N1CCN(CCCNc2c(C)c(=O)n(C)c(=O)n2C)CC1`, the Potency is 8.91 µM (active).
Turning to `O=c1cc(-c2ccccc2)[nH]c2nc(Cl)ccc12`, the Potency was 10 µM (active).
Take `O=C(N[C@@H](Cc1ccccc1)C(=O)CCl)OCc1ccccc1`: the Potency is 8.91 µM (active).
The same measure, in the same setting: the same measure for `COC(=O)C1=C(C)NC(C)=C([N+](=O)[O-])C1c1ccccc1C(F)(F)F` (stereo not given): 12.6 µM (active).
Still for that read-out and setting: the same measure for `Cn1c(=O)[nH]c2ncn(C)c2c1=O`: “inactive”; for `CCN(CC)CCCCCCCCOC(=O)c1cc(OC)c(OC)c(OC)c1`: 3.55 µM (active); for `CC(=O)NNC(=O)N1Cc2ccccc2Oc2ccc(Cl)cc21`: “inactive”.
Turning to `Oc1cc2c(cc1O)C(c1ccccc1)CNCC2` (stereo not given), the Potency is 11.2 µM (active).
The same measure, in the same setting: for `N#C/C(=C\c1ccc(O)c(O)c1)C(=O)NCCc1ccccc1` the value was 10 µM (active); for `NC1(C(=O)O)CC1`, 12.6 µM (active).
Consider `CCCCCCCC/C=C\CCCCCCCC(=O)NCCc1ccc(O)c(O)c1`, for which the Potency was 7.94 µM (active).
In the case of `COc1cc(C(O)CO)ccc1O` (stereo not given), the Potency entry is “inactive”.
On the same count and under the same terms, for `O=S(=O)(c1cccc2c(Cl)cccc12)N1CCCNCC1` the value was 1.58 µM (active); for `Nc1nc2[nH]c(=O)cnc2c(=O)[nH]1`, “inactive”.
`Fc1ccc(CN(C2=NCCN2)c2c(Cl)cccc2Cl)cc1`: the Potency was 3.55 µM (active).
As for `CC1=C(/C=C/C(C)=C/C=C/C(C)=C\C(=O)O)C(C)(C)CCC1`, the Potency was 8.91 µM (active).
For the molecule `CC(C)(CO)Cc1cc(C(C)(C)C)c(O)c(C(C)(C)C)c1`, the Potency was 10 µM (active).
